# Experimental data as given in PubChem BioAssay (NCI).
# “And” between values parts separate entries of the source, which are not always exact repeats. Equal values may be shown once. Compounds without any hit were thinned out: in the full panel of roughly 83,000, 20% have a hit.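 Note: values are percent growth. 100 is the growth of untreated cells, values between 100 and 0 indicate rising inhibition; between -100 and 0 indicates cell death.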 The source made the active and inactive calls. How the source made its calls: active means growth percent below 10; inactive means the rest.
# What was measured:
# Test in all cases: NCI-60 one-dose screen, 48 h (100 = growth as untreated, 0 = no growth, -100 = all killed)
# Settings in all cases: 10 µM unless noted
# NCI-H23 lung = tested on: NCI-H23 lung
# NCI-H226 lung = tested on: NCI-H226 lung
# NCI-H322M lung = tested on: NCI-H322M lung
# HOP-62 NSCLC = tested on: HOP-62 NSCLC
# NCI-H460 lung = tested on: NCI-H460 lung
# NCI-H522 lung = tested on: NCI-H522 lung
# A549/ATCC NSCLC = tested on: A549/ATCC NSCLC
# 786-0 renal = tested on: 786-0 renal
# COLO 205 colon = tested on: COLO 205 colon
# DU-145 prostate = tested on: DU-145 prostate
# K-562 leukemia = tested on: K-562 leukemia
# MALME-3M melanoma = tested on: MALME-3M melanoma
# MDA-MB-231 breast = tested on: MDA-MB-231 breast
# RXF 393 renal = tested on: RXF 393 renal
# SF-268 CNS = tested on: SF-268 CNS
# SF-295 CNS = tested on: SF-295 CNS
# SF-539 CNS = tested on: SF-539 CNS
# UACC-257 melanoma = tested on: UACC-257 melanoma
# M14 melanoma = tested on: M14 melanoma
# HOP-92 NSCLC = tested on: HOP-92 NSCLC
SMILES,growth (NCI-H23 lung),growth (NCI-H226 lung),growth (NCI-H322M lung),growth (HOP-62 NSCLC),growth (NCI-H460 lung),growth (NCI-H522 lung),growth (A549/ATCC NSCLC),growth (786-0 renal),growth (COLO 205 colon),growth (DU-145 prostate),growth (K-562 leukemia),growth (MALME-3M melanoma),growth (MDA-MB-231 breast),growth (RXF 393 renal),growth (SF-268 CNS),growth (SF-295 CNS),growth (SF-539 CNS),growth (UACC-257 melanoma),growth (M14 melanoma),growth (HOP-92 NSCLC)
Nc1ncnc2c1ncn2C1CC(O)C(CO)O1 (centres undefined),106% (inactive) and 112% (inactive),101% (inactive) and 105% (inactive),155% (inactive) and 112% (inactive),109% (inactive) and 105% (inactive),102% (inactive) and 124% (inactive),142% (inactive) and 100% (inactive),101% (inactive),101% (inactive) and 105% (inactive),116% (inactive) and 107% (inactive),125% (inactive) and 118% (inactive),116% (inactive) and 96.6% (inactive),220% (inactive) and 110% (inactive),112% (inactive) and 119% (inactive),109% (inactive),116% (inactive) and 107% (inactive),82.6% (inactive) and 95% (inactive),89.6% (inactive) and 121% (inactive),102% (inactive),113% (inactive) and 103% (inactive),
CCOc1ccc(Nc2c3ccccc3nc3ccccc23)cc1,92.1% (inactive) and 36.3% (inactive) and 18.6% (inactive),-12.9% (active) and 19.1% (inactive),99.3% (inactive) and 44.4% (inactive) and 38.3% (inactive),92.5% (inactive) and 37.1% (inactive) and 42.1% (inactive),93.6% (inactive) and 3.2% (active) and 4.66% (active),10.1% (inactive) and 35.9% (inactive),,84.8% (inactive) and 30.1% (inactive) and 43.7% (inactive),103% (inactive) and -11.2% (active) and 24.5% (inactive),104% (inactive) and 23.1% (inactive) and 35.2% (inactive),81.3% (inactive) and 6.44% (active) and 3.81% (active),99% (inactive) and 5.36% (active) and 13.2% (inactive),94.2% (inactive) and 45.9% (inactive) and 48.4% (inactive),83.7% (inactive) and -4.09% (active) and 10% (active),108% (inactive) and 34.7% (inactive) and 45.7% (inactive),65.7% (inactive) and 28.8% (inactive) and 17.1% (inactive),94.5% (inactive) and 17.9% (inactive) and 11% (inactive),96% (inactive) and 24.7% (inactive) and 44.7% (inactive),95% (inactive) and 19.4% (inactive) and 40.4% (inactive),72.2% (inactive) and -5.95% (active) and -4.39% (active)
Oc1c(CN2CCCCC2)ccc2cccnc12,79% (inactive) and 80.2% (inactive),63.8% (inactive) and 33.7% (inactive),36.5% (inactive) and 32.4% (inactive),52.1% (inactive) and 41.1% (inactive),21.1% (inactive) and 10.5% (inactive),-3.86% (active) and 16.2% (inactive),,11% (inactive) and 42.4% (inactive),66.7% (inactive) and 80.4% (inactive),67.9% (inactive) and 53.7% (inactive),28.8% (inactive) and 30.6% (inactive),88.1% (inactive) and 82.5% (inactive),53.2% (inactive) and 46.9% (inactive),85.1% (inactive) and 3.68% (active),69.3% (inactive) and 47.6% (inactive),37.1% (inactive),74.7% (inactive) and 57% (inactive),77.1% (inactive) and 71.6% (inactive),20.7% (inactive) and 32.6% (inactive),
COc1c(/C(C)=N/N=c2sc(C(C)=O)nn2-c2ccc(Cl)cc2)c(Oc2ccccc2)c(OC)c2occc12,89.6% (inactive) and 98% (inactive),98.9% (inactive) and 97.4% (inactive),89.8% (inactive) and 100% (inactive),88.6% (inactive) and 98.3% (inactive),,91.5% (inactive) and 79.8% (inactive),108% (inactive) and 102% (inactive),102% (inactive),114% (inactive) and 111% (inactive),110% (inactive) and 109% (inactive),93.9% (inactive) and 101% (inactive),102% (inactive) and 101% (inactive),107% (inactive) and 101% (inactive),113% (inactive),101% (inactive) and 87% (inactive),95.8% (inactive) and 105% (inactive),103% (inactive) and 93.7% (inactive),106% (inactive) and 113% (inactive),113% (inactive) and 96.2% (inactive),90.9% (inactive) and 93.5% (inactive)
Cc1ccc(S(=O)(=O)Nc2ccc3cc([N+](=O)[O-])ccc3c2[N+](=O)[O-])cc1,65.7% (inactive) and 92.6% (inactive),67.6% (inactive) and 95.5% (inactive),93% (inactive) and 93.1% (inactive),92.7% (inactive) and 95% (inactive),76.4% (inactive) and 91.3% (inactive),54.6% (inactive) and 85.3% (inactive),,72.2% (inactive) and 85.9% (inactive),106% (inactive) and 96.6% (inactive),90.9% (inactive) and 106% (inactive),81.8% (inactive) and 29% (inactive),62.6% (inactive) and 90.9% (inactive),98.8% (inactive) and 95.1% (inactive),93.2% (inactive) and 102% (inactive),81.8% (inactive) and 94.8% (inactive),38.9% (inactive) and 53.1% (inactive),89.8% (inactive) and 111% (inactive),82.3% (inactive) and 97% (inactive),95.5% (inactive) and 95% (inactive),27.9% (inactive) and -8.68% (active)
CCOc1ccc2cc(-c3nn(CC4CCNCC4)c4ncnc(N)c34)ccc2c1,77.5% (inactive) and 55.6% (inactive),67.5% (inactive) and 52.5% (inactive),91.6% (inactive) and 75.4% (inactive),83.2% (inactive) and 64.9% (inactive),,86.5% (inactive) and 81.4% (inactive),85% (inactive) and 59% (inactive),91.4% (inactive) and 36% (inactive),93% (inactive) and 15.3% (inactive),108% (inactive) and 57.5% (inactive),59.3% (inactive) and -8.9% (active),73.7% (inactive) and -54.7% (active),86.5% (inactive) and 15.6% (inactive),55.4% (inactive) and 18% (inactive),80.6% (inactive) and 41.1% (inactive),108% (inactive) and 74.5% (inactive),77.4% (inactive) and 40.2% (inactive),-52.9% (active),91.5% (inactive) and -42.6% (active),72.5% (inactive) and 26.5% (inactive)
Cc1ccc(S(=O)(=O)NCN2C(=O)c3ccccc3C2=O)cc1,103% (inactive),115% (inactive),105% (inactive),112% (inactive),,103% (inactive),99% (inactive),103% (inactive),,125% (inactive),106% (inactive),133% (inactive),117% (inactive),121% (inactive),106% (inactive),100% (inactive),112% (inactive),104% (inactive),109% (inactive),109% (inactive)
N#CCCOc1ccccc1,,110% (inactive),,95.3% (inactive),105% (inactive),87.7% (inactive),96.7% (inactive),98.2% (inactive),106% (inactive),117% (inactive),89.6% (inactive),95.1% (inactive),108% (inactive),114% (inactive),102% (inactive),101% (inactive),96.2% (inactive),92.6% (inactive),97.9% (inactive),84.6% (inactive)
O=C1c2c(O)cc(O)cc2OC(c2ccc(O)c(O)c2)C1O (centres undefined),,109% (inactive),126% (inactive),110% (inactive),,,105% (inactive),,119% (inactive),132% (inactive),104% (inactive),118% (inactive),106% (inactive),124% (inactive),111% (inactive),119% (inactive),107% (inactive),107% (inactive),,108% (inactive)
